Measurements from PubChem BioAssay AID1508600 (Functional Genomics Laboratory (NCATS/FGL), 2020).
Among all 53,000 sequences or so, about 3,700 (7%) were called active. The sample as a whole holds a higher share of actives than the screen did. A number with no mark means an inactive call.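 How the source made its calls: active means gene knockdowns whose robust z-score for IL-1 alpha signal is at least 2 or at most -2, so actives lie on both sides; inactive means the rest.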

Experiment: Components of the Cytosolic LPS Sensing Pathway: Gene Identification via Genome-wide siRNA Screen
Settings: RAW264.7 macrophages, IL-1a HTRF, actives lie on both sides, screened at 100 nM (by protocol), cells primed 5 h with Pam3CSK4 first
From the text: Non-canonical inflammasome activation by cytosolic LPS is a critical component of the host response to Gram-negative bacterial infection, however we lack a comprehensive understanding of the cellular processes that control this pathway. Here we describe a genome-wide siRNA screen to identify genes regulating the mouse macrophage IL-1 alpha response to cytosolic LPS.
RAW264.7 cells were maintained in complete DMEM media, comprising DMEM with 4.5 g/L glucose, 10% FBS (Gemini Bio-Products, West Sacramento, CA), 2 mM Glutamine (Lonza) and 20 mM HEPES (Lonza), hereafter complete DMEM.
The RNAi screen was conducted in 384-well format using the Ambion Silencer Mouse Genome siRNA Library (#4391425), which consists of three unique, nonoverlapping, nonpooled siRNAs for each of 17,000 gene targets. siRNA reagents ([…]) were stamped into 384-well white flat-bottom microplates (Corning, 3570) using a Velocity11 VPrep liquid handling system (Agilent) integrated into a BioCel robotic platform (Agilent) in columns 1-22, leaving columns 23-24 empty for negative (Ambion, Negative control #1) and positive (mouse Casp4) controls, respectively. The median value of each plate's negative control column was used to normalize sample wells, and the positive control was used to assess transfection efficiency and assay performance.
Lipofectamine RNAiMAX Transfection Reagent ([…]; Invitrogen) was added in […] serum-free, antibiotic-free media to plate wells using a Thermo Scientific Matrix WellMate and Microplate Stacker. Plates were incubated for 45 min at room temperature to allow for the sufficient formation of siRNA-lipid complexes. Cells were seeded at a density of 1x10^4 cells per well in 20 microL media containing 20% (vol/vol) FBS without antibiotics. The final concentration of siRNA in each well was 100 nM. Cells were cultured for 48h at 37 degrees C in 5% CO2 before addition of […] of TLR ligand Pam3CSK4 for 5 hours. The medium was then removed, replaced with […] growth media and cell were transfected with […] of LipidA and TransIT-TKO (Mirus) for 24 hour. At the end of the LipidA treatment, […] of supernatant was transferred to a 384 Greiner Bio-one non-binding low volume plate and […] of IL-1a HTRF reagent (Cisbio, 62MIL1APEH) was added and incubated at room temperature overnight. The plates were read on an EnVision plate reader (PerkinElmer). Cell viability was measured by adding 20ul Cell Titer Glo to the original plate and running a luminescence read on the EnVision. The quantified IL-1a signal for each siRNA gene-targeted well was divided by the median of the negative control wells and multiplied by 100 to achieve a negative control normalized value for each well/siRNA. This normalized value was then used to generate a robust z-score by first taking the log of each value and then by subtracting the median and dividing by the […].
GGGUCUUAUCUCGAUGAGGTT against Flt3l gave a z-score of -0.199.
GGAAGAUGUCCAAACCCGCTT against Tspan4 gave a z-score of 0.671.
GCUCCUGUGAUUGAUGCAGTT against Dync1h1 showed a z-score of 0.528.
For GCUAUGACUCCAACAUGCGTT against Jaml, the z-score was 0.0115.
With GCUUAUCGAAUUCUUCUCCTT against Cnpy2 the z-score was 0.417.
Work on GGACUACCGAACAAGAGAATT against Zfp318 yielded a z-score of 0.241.
In the case of AUCUGUUCCGGAGGAAUUUTT against 1700029I15Rik, the z-score is reported as 3.85 (active).
With GGGAAACUUCUUCAUGGGUTT against Dazap2 the z-score was 0.0384.
With GGGCAGUCUGAUAGAGGAUTT against Adam30 the z-score was -0.632.
Work on “CCUGAAGAGGAUGAUAUGGTT against Fam221a” yielded a z-score of 0.144.
With GCGAUUCCUAGAGCUGAGCTT against Git1 the z-score was -2.5 (active).
Work on GCGAAUUCGUGAGAAGAGCTT against Ripk4 yielded a z-score of -0.884.
With GCACAUGUAUCCAUGCUUCTT against Kcnj11 the z-score was -0.815.
Work on GGUUAAACUUGGUGAAUUATT against Kcnj16 yielded a z-score of 0.901.
With CGGGACCUUGUUGAUAACUTT against Tmem130 the z-score was 0.811.
In the case of GCUCUCAUACACGGUGGAATT against Ros1, the z-score is reported as -0.272.
With GGCGAUGUGAAAAUCUUAATT against Xpnpep2 the z-score was 3.65 (active).
In the case of GCUCCAUCUACAAACAAUGTT against Gpr37l1, the z-score is reported as 1.53.
For GGCAUCCUGUUGAAACUGATT against Vezt, the z-score was -0.962.
Sequence CCCUAUGCAAUAUAUAGACTT against Tmsb15l has a z-score of 0.174.
GGAAAAAAGCCUCAUCGGATT against Wdr63 gave a z-score of 0.676.
With GGAAAAAAUCAAGAGUGAATT against Fam50a the z-score was -0.157.
In the case of GCCAAGACAUCAGAAGGAUTT against Nrxn1, the z-score is reported as 0.202.
Sequence GGUAAAAUGAUCCUUAGAATT against Pcdh15 has a z-score of 0.145.
Work on GGUAUCCUGAUUGUUGAGUTT against Fam228a yielded a z-score of 1.18.
In the case of GGCAAUGAUGAUCUCCUCUTT against Htra3, the z-score is reported as 0.434.
GGAGAAUGCUAAGGUUACUTT against Pcdhga9 gave a z-score of 0.269.
“GGAGCCGUACAUCUUACACTT against Abhd1” gave a z-score of 0.33.
With GGUUUAACUUUAAUGAUGGTT against Cacna1e the z-score was -1.39.
GAAGCACAACCUCGGCUUUTT against AY074887 gave a z-score of 0.448.
GGGCAAAAAAGGUCUAUUCTT against Rfpl4 gave a z-score of 0.44.
In the case of GGGUAAUUAUUGUUUUCUGTT against Eif4e3, the z-score is reported as 2.19 (active).
With GGCUUCCUUCAGUGAGAAUTT against 1810065E05Rik the z-score was -2.02 (active).
For GCAAUACCUCAGAAAAAGUTT against Tmem165, the z-score was -4.14 (active).
With GGAACUUUAUGUGGAAAGATT against Vmn1r235 the z-score was -0.449.
With ACCAGCACGACAGAUGCUATT against Pla2g12a the z-score was 3.15 (active).
With CGAUGGUCGAAGGAUUGUCTT against Tnfsf4 the z-score was -0.837.
GCUCAUGGACCAACCUAUGTT against Olfr1180 showed a z-score of 0.501.
GCCGUGGAUCGAAUAAUUCTT against Coq7 showed a z-score of -1.03.
With GGUGUUUGGGCGGUUUGAATT against Snx15 the z-score was -2.25 (active).
For GGUCUUUAGAAUUAGGCUCTT against Pml, the z-score was 0.188.
For GGCAUUACAUUUCAAUGAATT against Serpinb12, the z-score was -0.71.
GGAGCUCCUGUACGACUAUTT against Kmt5a gave a z-score of -1.66.
In the case of GGUGCAUGGAAAAAAAUUATT against Neil2, the z-score is reported as -0.691.
Work on GGCGGGUAGAUAUCAUGGGTT against Stn1 yielded a z-score of 0.902.
Sequence CCGUUGGAGGUAAUUAGGATT against Dot1l has a z-score of 0.463.
Work on GGAUUUGCCUUAAAAAAUCTT against Dock4 yielded a z-score of -0.0352.
GGCUAUUAGGUUUGAAAUCTT against Grsf1 gave a z-score of 0.351.
Work on GCUUUCUCUUAUGGAUCUATT against Olfr700 yielded a z-score of 0.966.
GGCUAUCACACAGCAUAGATT against Rdh7 gave a z-score of 1.57.
CCUGAACAUGAGUUAAAAGTT against Lmo4 showed a z-score of 0.156.
With GAAGGGACUUCAAAGUUGATT against Ndufb10 the z-score was 3.3 (active).
CGCAGCCUUUACCUCCGAATT against Plekha8 showed a z-score of -1.12.
With GGACAUCCAUCAGUACAGGTT against Hras the z-score was 0.812.
“GCGGUCUGUGGUCUUAAAUTT against She” gave a z-score of -0.449.
With GGAACAUCAUCAACCACUATT against Olfr911-ps1 the z-score was -1.53.
GCAAUACUUAUCCAUUGCGTT against Msx3 gave a z-score of -0.42.
In the case of GUUCCGACUGAACUUGUAUTT against Psmb3, the z-score is reported as -2.55 (active).
In the case of GGCAUUGUGAAAUCCUAUUTT against Lhx5, the z-score is reported as -1.31.
For CCAUAGUUGAUGGAAGAUATT against Shld2, the z-score was -0.847.
For GGUUGAAGAUGAAAGAAGATT against Sin3a, the z-score was 0.132.
GGCUAAAAAGAGUAGACUATT against Irs1 gave a z-score of 1.14.
For GCUCUUUCUAGCUUAUGAUTT against Chmp1b, the z-score was -0.464.
Work on GGUGUUUUAUACACUCUGUTT against Mgme1 yielded a z-score of -1.85.
With GCUGUUCGUGAGGAUAACCTT against Yipf1 the z-score was 1.2.
In the case of CGGUUAGAUGAGCUUGAGATT against Smad2, the z-score is reported as -0.725.
With GGAUGAAAGCAAAGACAAGTT against Zscan21 the z-score was 2.63 (active).
With CCUGGCUUACAGUACAUGCTT against Adarb1 the z-score was 1.21.
In the case of CCUAAAAGACUUCAUCCGUTT against Kcnh8, the z-score is reported as 2.32 (active).
GCAAGUAGAAACCCUUAAUTT against Scara5 gave a z-score of -0.0354.
Sequence GCUAAGAAUAGGAGUUAGATT against Ift57 has a z-score of 0.419.
For GGUCCCAGUCAUUAUCCACTT against Gdap1l1, the z-score was 2.43 (active).
CCUUACCCUGUGUAUCUUUTT against Naa80 showed a z-score of -0.0307.
GCAUAGCAAUGAAAAUCUATT against Lrit2 showed a z-score of 1.06.
Work on GCACAUCGAAAAUGCCCUGTT against Cpt1c yielded a z-score of -0.154.
Work on GGAGGUGAACAGAUCUCACTT against Fubp1 yielded a z-score of 0.391.
With CGACUCCCACCUUUAGGAGTT against Nkx2-5 the z-score was 2.5 (active).
For GCCGUUUUAUUCACGUGAATT against Erp27, the z-score was -1.36.
With CGAAGUUACGAGCAUCCACTT against Crhr2 the z-score was 3.81 (active).
Sequence GGCCUUCACGUCUGGAAAUTT against Cnot10 has a z-score of -0.163.
In the case of GGGUGAAGAGAGAUGAAAATT against Krt82, the z-score is reported as 1.64.
“CCGAUCACUCAUGGUUGACTT against Sra1” gave a z-score of 0.565.
Sequence GCACACCAGAUCUACUUCUTT against Cyp2b9 has a z-score of 0.3.
For GGACACCUACCAAAAGUUATT against Cd9, the z-score was 0.432.
In the case of GGCUCAAGGUUUUCUCUACTT against Olfr710, the z-score is reported as -0.0341.
With GCACAAGCGUGGAACACAUTT against Dctn2 the z-score was 0.702.
GGAGCUUGCCAUAUUCCUCTT against Leprotl1 gave a z-score of 0.915.
In the case of GGAAACAAGGAAGCAAUUATT against Psmd1, the z-score is reported as -3.01 (active).
Sequence GGAUAAGAGGGUGAAGUCATT against Cdyl2 has a z-score of -1.06.
GGUCGCACAAGGUAUUAUATT against AI661453 gave a z-score of -0.402.
GGAGACAGAAAAUCAAGGCTT against Taf7 showed a z-score of -0.506.
With UGGUUGUAUUAUUCUGUUGTT against Defb38 the z-score was 0.188.
In the case of GGUCAUGAAAAUUAAAGCATT against 1110059G10Rik, the z-score is reported as -2.31 (active).
For GCUGGUGCUCUUCACCAUATT against Fbxw17, the z-score was -0.419.
Sequence GGUAGUGAUUACGAACCAATT against Hey1 has a z-score of 0.605.
With “GGCUCACUCUCCAUUCUACTT against Asb6” the z-score was -0.902.
In the case of GGAGGUCAGACCAGUUUACTT against Htr3b, the z-score is reported as 2.15 (active).
In the case of GGUUACGUGUUUGUAUCUATT against Higd1a, the z-score is reported as -0.395.
GGUGUGAUUGAAGAAGCGGTT against Gpr37 showed a z-score of -0.463.
For GGUAAACUCAAGUUUUCAGTT against Inpp5j, the z-score was 2.36 (active).
Sequence CCUGGUAUAUUACCGCUUCTT against P3h4 has a z-score of 0.519.
Work on CCAGCAAAUGAGAGGUCUGTT against Olfr1024 yielded a z-score of 0.676.
With GGGAGCAGUCUUCCCUCAUTT against Cox8a the z-score was -1.44.
With GGACAUUUUAGUUGUCUUGTT against Slc38a4 the z-score was -0.607.
With GCUAGGUUGGAUAUAUAUGTT against Mypn the z-score was -0.0247.
Work on GGAACCUCUCAAUUUUGCGTT against Pik3ip1 yielded a z-score of 0.659.
Work on GGUUCUGAAAUGCAUGGAGTT against Rnf6 yielded a z-score of 1.76.
